From PubChem BioAssay
Values without a mark were called inactive. Calls of active or inactive are those of the source.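 The calls were made as follows, unless noted: active = growth inhibition above 50% at the single 2 µM test dose, taken to imply half-maximal potency below 2 µM; inactive = the rest.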

Experiment: antimalarial activity against Dd2 strain (AID 2302);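 also: 0% = DMSO untreated growth and 100% = chloroquine plus artemisinin killed control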
Conditions: P. falciparum Dd2 in RBCs, LDH growth readout, 72 h; at 2 µM; active compounds read high

Row | Compound | growth inhibition
1 | CCC(C(=O)Nc1cc(=O)[nH]c2nc(-c3ccco3)nn12)c1ccccc1 (stereo not given) | 68% (active)
2 | O=C(Nc1ccc(-c2csc(-c3nc4ccccc4[nH]3)c2)cc1)Nc1ccc(Cl)c(Cl)c1 | 18%
3 | O=C(Nc1ccc(C(=O)N2CCN(CCN3CCN(c4cccc(C(F)(F)F)c4)CC3)CC2)cc1)c1ccc(C(F)(F)F)cc1 | 28%
4 | COc1ccc(CNC2CCN(C)CC2)cc1-c1ccc(S(=O)(=O)NCc2ccccc2)c(F)c1 | 97% (active)
5 | CCCCN(Cc1cc(Cl)c(OCC)c(OC)c1)c1ccc(C(O)(C(F)(F)F)C(F)(F)F)cc1 | 97% (active)
6 | O=C(NCCCCN1CCN(c2cccc3ccccc23)CC1)c1ccc(NC(=O)c2ccc(Cl)cc2)cc1 | 64% (active)
7 | CCOc1ccccc1[C@H]1[C@H](C(=O)C(C)(C)C)N2c3ccc(Br)cc3C=CC2C12C(=O)c1ccccc1C2=O (stereo not given in full) | 94% (active)
8 | Cc1nnsc1C(=O)Nc1cccc(-c2ccc(-c3nc4ccc(F)cc4[nH]3)s2)c1 | 22%
9 | O=C1C2=C(Nc3ccccc3SC2c2cccs2)c2ccccc21 (stereo not given) | 93% (active)
10 | COc1ccc(CCNCCCCCCNCCc2ccc(Cl)cc2)c(Cl)c1OC | 4%
11 | C=CCc1cccc(C)c1OCCCON1C(N)=NC(N)=NC1(C)C | 95% (active)
12 | COc1ccccc1N(C)CCNc1cc(C)nc(Nc2ccccc2)n1 | 13%
13 | CN1CCN(C(C(=O)NCc2cc(Cl)cc(Cl)c2)c2ccccc2-c2ccsc2)CC1 (stereo not given) | 80% (active)
14 | CNCCNCc1cccc(-c2ccc(-c3nc4c(C)cccc4[nH]3)s2)c1 | 8%
15 | Cc1ccc(C(C#N)c2ccc3c(C(F)(F)F)cc(C(F)(F)F)nc3n2)cc1 (stereo not given) | 36%
16 | O=C(/C=C/c1ccc(Cl)c(Cl)c1)N1CCN(C(=O)Nc2ccc(C(F)(F)F)cc2)CC1 | 101% (active)
17 | CC(Cl)=CCc1c(C)[nH]c2c(ccc3ccccc32)c1=O | 96% (active)
18 | O=C(Nc1cccc(CN2CCCN(Cc3ncc[nH]3)CC2)c1)c1cc2ccccc2s1 | 35%
19 | CC(C)c1ccc2c(c1)c(SC(C)(C)C)c(CC(C)(C)C#N)n2Cc1ccc(Cl)cc1 | 95% (active)
20 | COc1cc2nc(N3CCN(c4nc(N)c5cc(OC)c(OC)cc5n4)CC3)nc(N)c2cc1OC | 99% (active)

Row | Compound | growth inhibition
21 | COc1cc(NC(=O)c2cccs2)c(OC)cc1NC(=O)Nc1cccc(Cl)c1 | 10%
22 | COc1ccc2nccc([C@@H](O)CN3CCC(NC(=O)C(c4cc5ccccc5o4)N4CCN(c5ccccc5)CC4)CC3)c2c1 (stereo not given in full) | 99% (active)
23 | CCN(CC)CCN(Cc1ccc(-c2ccc(Cl)cc2)cc1)C(=O)Cn1cc(CN(C)C)c(=O)nc1SCc1ccc(F)cc1 | 99% (active)
24 | Cc1[nH]c(C)c(-c2ccc(OCc3ccccc3)cc2)c(=O)c1Br | 96% (active)
25 | CSc1sc(NC(=O)Nc2cccc(C(F)(F)F)c2)cc1C#N | 46%
26 | Cc1ccc(S(=O)(=O)NC2CCN(c3ccnc4cc(Cl)ccc34)C2)cc1 (stereo not given) | 90% (active)
27 | COc1ccc2nccc([C@@H](O)CN3CC[C@H](NCc4ccc5c(n4)NC(=O)CS5)[C@H](F)C3)c2c1 | 88% (active)
28 | COC(=O)c1ccc(OCC(O)CO)cc1O (stereo not given) | 23%
29 | COC(=O)c1cc(/C(C)=N/Nc2nc3ccccc3[nH]2)ccc1O | 75% (active)
30 | Cc1[nH]c(C)c(-c2ccc(OCCCc3ccccn3)cc2)c(=O)c1Br | 97% (active)
31 | Cc1ccc(NC(=O)c2ccc3ncccc3c2)cc1OC1CCN(C(C)C)C1 (stereo not given) | 37%
32 | CCN(CC1CCN(CC2(O)CCOCC2)CC1)c1cc(C)nc(Nc2ccc(Cl)cc2)n1 | 99% (active)
33 | CC(C)c1ccc(NC(=S)NN=Cc2ccccn2)cc1 | 98% (active)
34 | Fc1ccccc1CNc1ncc(-c2ccsc2)c(-c2nccs2)n1 | 71% (active)
35 | Cc1nc(N)nc(N)c1Oc1cccc(Cl)c1 | -3%
36 | Cc1cnc(-c2cccc(C(=O)NC3CCC(CCN4CCc5ccc(C#N)cc5CC4)CC3)c2)[nH]1 (stereo not given) | 69% (active)
37 | CC1(C)CCNc2cc(NC(=O)c3ccc(-c4ncccc4C(F)(F)F)cc3)ccc21 | 86% (active)
38 | COc1ccc(NC(=O)[C@H](Cc2ccccc2)Nc2cc(C)nc(NCCc3cccnc3)n2)cc1 | 5%
39 | O=C1SC(=Cc2ccc(O)c(O)c2)C(=O)N1c1ccccc1 | 17%
40 | O=C(CCCCCNC(=O)c1ccc(O)c(-c2ccc(Cl)c(Cl)c2)c1)NC1CCCCCC1 | 3%

Experiment: human hepatoma cell viability loss – ATP luminescence, cytotoxicity control for P. falciparum antimalarial project, primary screen (AID 2303;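 active = inhibition above 50%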;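 also: 0% = DMSO wells and 100% = digitonin-killed cells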)
Conditions: HepG2 viability, 24-48 h, at 10 µM, active compounds read high

Row | Compound | inhibition
41 | CCC(C(=O)Nc1cc(=O)[nH]c2nc(-c3ccco3)nn12)c1ccccc1 (stereo not given) | 2%
42 | O=C(Nc1ccc(-c2csc(-c3nc4ccccc4[nH]3)c2)cc1)Nc1ccc(Cl)c(Cl)c1 | 75% (active)
43 | O=C(Nc1ccc(C(=O)N2CCN(CCN3CCN(c4cccc(C(F)(F)F)c4)CC3)CC2)cc1)c1ccc(C(F)(F)F)cc1 | 39%
44 | COc1ccc(CNC2CCN(C)CC2)cc1-c1ccc(S(=O)(=O)NCc2ccccc2)c(F)c1 | 53% (active)
45 | CCCCN(Cc1cc(Cl)c(OCC)c(OC)c1)c1ccc(C(O)(C(F)(F)F)C(F)(F)F)cc1 | 5%
46 | O=C(NCCCCN1CCN(c2cccc3ccccc23)CC1)c1ccc(NC(=O)c2ccc(Cl)cc2)cc1 | 38%
47 | CCOc1ccccc1[C@H]1[C@H](C(=O)C(C)(C)C)N2c3ccc(Br)cc3C=CC2C12C(=O)c1ccccc1C2=O (stereo not given in full) | 17%
48 | Cc1nnsc1C(=O)Nc1cccc(-c2ccc(-c3nc4ccc(F)cc4[nH]3)s2)c1 | 62% (active)
49 | O=C1C2=C(Nc3ccccc3SC2c2cccs2)c2ccccc21 (stereo not given) | 8%
50 | COc1ccc(CCNCCCCCCNCCc2ccc(Cl)cc2)c(Cl)c1OC | 88% (active)
51 | C=CCc1cccc(C)c1OCCCON1C(N)=NC(N)=NC1(C)C | 65% (active)
52 | COc1ccccc1N(C)CCNc1cc(C)nc(Nc2ccccc2)n1 | 10%
53 | CN1CCN(C(C(=O)NCc2cc(Cl)cc(Cl)c2)c2ccccc2-c2ccsc2)CC1 (stereo not given) | 11%
54 | CNCCNCc1cccc(-c2ccc(-c3nc4c(C)cccc4[nH]3)s2)c1 | 10%
55 | Cc1ccc(C(C#N)c2ccc3c(C(F)(F)F)cc(C(F)(F)F)nc3n2)cc1 (stereo not given) | 14%
56 | O=C(/C=C/c1ccc(Cl)c(Cl)c1)N1CCN(C(=O)Nc2ccc(C(F)(F)F)cc2)CC1 | 47%
57 | CC(Cl)=CCc1c(C)[nH]c2c(ccc3ccccc32)c1=O | 24%
58 | O=C(Nc1cccc(CN2CCCN(Cc3ncc[nH]3)CC2)c1)c1cc2ccccc2s1 | 22%
59 | CC(C)c1ccc2c(c1)c(SC(C)(C)C)c(CC(C)(C)C#N)n2Cc1ccc(Cl)cc1 | -3%
60 | COc1cc2nc(N3CCN(c4nc(N)c5cc(OC)c(OC)cc5n4)CC3)nc(N)c2cc1OC | 13%

Row | Compound | inhibition
61 | COc1cc(NC(=O)c2cccs2)c(OC)cc1NC(=O)Nc1cccc(Cl)c1 | 5%
62 | COc1ccc2nccc([C@@H](O)CN3CCC(NC(=O)C(c4cc5ccccc5o4)N4CCN(c5ccccc5)CC4)CC3)c2c1 (stereo not given in full) | 19%
63 | CCN(CC)CCN(Cc1ccc(-c2ccc(Cl)cc2)cc1)C(=O)Cn1cc(CN(C)C)c(=O)nc1SCc1ccc(F)cc1 | 49%
64 | Cc1[nH]c(C)c(-c2ccc(OCc3ccccc3)cc2)c(=O)c1Br | 19%
65 | CSc1sc(NC(=O)Nc2cccc(C(F)(F)F)c2)cc1C#N | 27%
66 | Cc1ccc(S(=O)(=O)NC2CCN(c3ccnc4cc(Cl)ccc34)C2)cc1 (stereo not given) | 21%
67 | COc1ccc2nccc([C@@H](O)CN3CC[C@H](NCc4ccc5c(n4)NC(=O)CS5)[C@H](F)C3)c2c1 | 5%
68 | COC(=O)c1ccc(OCC(O)CO)cc1O (stereo not given) | 4%
69 | COC(=O)c1cc(/C(C)=N/Nc2nc3ccccc3[nH]2)ccc1O | 9%
70 | Cc1[nH]c(C)c(-c2ccc(OCCCc3ccccn3)cc2)c(=O)c1Br | -8%
71 | Cc1ccc(NC(=O)c2ccc3ncccc3c2)cc1OC1CCN(C(C)C)C1 (stereo not given) | 12%
72 | CCN(CC1CCN(CC2(O)CCOCC2)CC1)c1cc(C)nc(Nc2ccc(Cl)cc2)n1 | 34%
73 | CC(C)c1ccc(NC(=S)NN=Cc2ccccn2)cc1 | 47%
74 | Fc1ccccc1CNc1ncc(-c2ccsc2)c(-c2nccs2)n1 | 11%
75 | Cc1nc(N)nc(N)c1Oc1cccc(Cl)c1 | 49%
76 | Cc1cnc(-c2cccc(C(=O)NC3CCC(CCN4CCc5ccc(C#N)cc5CC4)CC3)c2)[nH]1 (stereo not given) | 23%
77 | CC1(C)CCNc2cc(NC(=O)c3ccc(-c4ncccc4C(F)(F)F)cc3)ccc21 | 7%
78 | COc1ccc(NC(=O)[C@H](Cc2ccccc2)Nc2cc(C)nc(NCCc3cccnc3)n2)cc1 | 11%
79 | O=C1SC(=Cc2ccc(O)c(O)c2)C(=O)N1c1ccccc1 | 12%
80 | O=C(CCCCCNC(=O)c1ccc(O)c(-c2ccc(Cl)c(Cl)c2)c1)NC1CCCCCC1 | -4%
